PLK1 PBD block – qHTS for Inhibitors of PLK1-PDB (polo-like kinase 1 - polo-box domain): Primary Screen. Plk1 PBD binding of FITC phosphopeptide, fluorescence polarization. AID 720504, 2013. Serine/threonine-protein kinase PLK1 (Homo sapiens), P53350. 2.8% of 360,000 active. Potency, µM, inactives show max response, negative = inhibition, usual class: inhibitors; further: series mostly up to about 57 µM; nearly all actives have a fitted effect of over 65% in size
Tau fibril FP – qHTS for Inhibitors of Tau Fibril Formation, Fluorescence Polarization; Microtubule-associated protein tau (Homo sapiens), P10636; K18 P301L tau heparin fibrillization, Alexa594 FP, 6 h; Potency, µM (series often up to 57.7 µM), inactives show at the top dose activity, negative = inhibition, actives largely listed as inhibitors; 0.39% of 280,000 active; AID 1468, 2008; further: nearly all actives have a fitted effect of over 55% in size
Target sequence (P10636 561-689 P618L limits assumed): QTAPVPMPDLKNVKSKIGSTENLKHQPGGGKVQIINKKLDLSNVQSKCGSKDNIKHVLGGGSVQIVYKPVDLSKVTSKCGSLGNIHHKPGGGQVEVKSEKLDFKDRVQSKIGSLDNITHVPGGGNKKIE
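FP of Alexa 594-tau after heparin (20 uM) induction. Substrate: human K18 P301L, 15 uM unlabeled, 0.24 uM labeled. Buffer 100 mM sodium acetate pH 7. 6 hr, 37 C.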
VDR inhibitor – Inhibitors of the vitamin D receptor (VDR): qHTS | Potency, µM, inactives show max response, negative = inhibition, usual class: inhibitors | 0.93% of 400,000 active | VDR-SRC2-3 peptide fluorescence polarization, 2 h | Vitamin D3 receptor (Homo sapiens), P11473 | AID 504847, 2011
Target sequence (P11473 whole entry, looked up): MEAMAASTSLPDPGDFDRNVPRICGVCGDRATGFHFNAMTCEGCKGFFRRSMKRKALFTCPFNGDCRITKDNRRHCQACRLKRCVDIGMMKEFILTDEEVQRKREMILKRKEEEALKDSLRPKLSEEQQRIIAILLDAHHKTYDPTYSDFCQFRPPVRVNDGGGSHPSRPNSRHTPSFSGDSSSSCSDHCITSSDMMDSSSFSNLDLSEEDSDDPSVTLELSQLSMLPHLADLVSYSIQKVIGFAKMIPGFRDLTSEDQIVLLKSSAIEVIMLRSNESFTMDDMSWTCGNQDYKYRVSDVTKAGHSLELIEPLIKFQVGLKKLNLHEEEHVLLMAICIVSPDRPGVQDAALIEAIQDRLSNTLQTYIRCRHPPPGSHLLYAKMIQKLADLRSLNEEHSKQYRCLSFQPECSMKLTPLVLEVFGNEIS
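Measured by FP: displacement of SRC2-3 coactivator peptide from VDR by library compounds, following a two-hour ambient incubation.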
Tau fluor counter – Counterscreen qHTS for Inhibitors of Tau Fibril Formation, Fluorescence Polarization. tau K18 P301L Alexa594 fluorescence, heparin fibrillization. Potency, µM (top dose mostly 57.7 µM), inactives show at the highest dose activity change, negative = decrease. 0.93% of 280,000 active; further: nearly all actives have a fitted effect of over 55% in size
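Human K18 P301L tau (15 uM unlabeled plus 0.24 uM Alexa 594-labeled, final) in 100 mM sodium acetate pH 7 was mixed with compound and 20 uM heparin and incubated 6 hr at 37 C.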
Tau ThT inhib – qHTS for Inhibitors of Tau Fibril Formation, Thioflavin T Binding; Microtubule-associated protein tau (Homo sapiens), P10636; recombinant tau K18 P301L, heparin-induced fibrillization, ThT fluorescence; Potency, µM (titrated, usually from 57.4 µM), for inactives: at the top dose activity, negative = inhibition, hits mostly inhibitors; 2.1% of 270,000 active; AID 1460, 2008; further: nearly all actives have a fitted effect of over 55% in size
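ThT emission at 510 nm, taken 1 hr after adding 30 uM dye, quantifies aggregates formed when 20 uM heparin acts on human tau K18 P301L for 6 hr at 37 C.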
Sfp PPTase inh – qHTS Assay for Inhibitors of Bacillus subtilis Sfp phosphopantetheinyl transferase (PPTase); Potency, µM, inactives show largest response in the series, negative = inhibition, usual class: inhibitors; AID 1490, 2009; 3.5% of 310,000 active; 4'-phosphopantetheinyl transferase ffp (Bacillus subtilis), Q9F4F7; Biochemical Sfp PPTase activity, qHTS;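 further: the enzyme is Sfp with the accession as filed and its product quenches rhodamine fluorescence; 0% = enzyme reaction without inhibitor and -100% = no enzyme wells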
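Sfp 15 nM + cpd, 15 min RT; start w/ rhodamine-CoA 5 uM, BHQ-2-YbbR 12.5 uM (final); 50 mM Hepes pH 7.6, 10 mM MgCl2, 0.01% NP-40, 0.01% BSA; read 525/598 nm at 0 and 30 min.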
* marks the source's active call; other numbers are inactive results; u = inconclusive; x = no result shown; [ ] = another dose, or the depositor's remark. Rows were chosen to be rich in hits. Some 6% of all compounds tested hit in one or more screens of this group. The call rests on the fitted dose curve; in most records, active means well fitted curve in the direction sought with a large enough effect; inconclusive means small, poorly fitted or top-dose-only effect, or another doubt; inactive means no such curve, though single readings can be large; an effect the other way counts as inactive or inconclusive. Unless noted, on the % scale 0 is the no-effect control and ±100 the full control effect; potency means the concentration at half of the fitted maximal effect.

SMILES	PLK1 PBD block	Tau fibril FP	VDR inhibitor	Tau fluor counter	Tau ThT inhib	Sfp PPTase inh
COc1ccc(-c2ccc(CNc3ccc4[nH]c(=O)[nH]c4c3)o2)cc1Cl	x	13.2%	11.3%	u	u	x
COc1ccc(NC(=O)CSc2c(C(C)C)cnc3c2c(=O)n(C)c(=O)n3C)c(OC)c1	x	-7.5%	9.1%	-4.0%	-1.1%	x
CCOC(=O)/C(=N\Nc1ccc(OC)cc1)c1csc(Nc2ccccc2)n1	-0.6%	u	-5.5%	7.08µM*[quencher]	u	1.7%
CCN(CC)C(=S)NC(=O)c1cccnc1	-18.4%	1.7%	-1.7%	1.6%	3.0%	50.1µM*
COc1cc(/C=C/C(=O)OCC(=O)N2CCCCCC2)cc(OC)c1OC	-4.6%	x	x	x	x	x
C=CCOc1ccc(/C=C2\SC(=S)N(NS(=O)(=O)c3ccccc3)C2=O)cc1	21.2µM*	x	u	x	x	-3.8%
N#Cc1ccccc1S(=O)(=O)N1CCN(CC(O)COc2ccccc2F)CC1 (stereo not drawn)	7.5%	x	-3.6%	x	x	56.2µM*
COc1cccc(-c2nnc(SCC(=O)NCc3ccc4c(c3)OCO4)n2Cc2ccco2)c1	-12.5%	1.8%	15.5%	-12.0%	-17.3%	39.8µM*
Cc1[nH]c2ccccc2c(=O)c1CN1CCCCC1	-7.9%	-3.6%	-13.0%	1.2%	2.8%	18.2%
Cc1ccc(CN2CCCN(C)CC2)c(C)c1	18.9µM*	x	79.4µM*	x	x	-18.9%
CCOc1cc(/C=C2\SC(=S)N(C(C(=O)O)c3ccccc3)C2=O)ccc1O (stereo not drawn)	-17.6%	-0.4%	-20.2%	2.6%	u	39.8µM*
CC(=O)Nc1ccc(S(=O)(=O)NNC(=O)c2cccc(Cl)c2)cc1	23.8µM*	1.1%	-6.0%	1.4%	3.8%	-25.5%
COc1ccc(/C([O-])=C(/C(=S)Nc2ccc(C)c(C)c2)n2c[n+](C)c3ccccc32)cc1OC	u	4.2%	-15.9%	-13.0%	-11.8%	44.7µM*
CCn1c(=O)c(C(=O)Nc2ccccc2C)c(O)c2ccccc21	-2.4%	0.0%	2.1%	-6.7%	-9.0%	10.2%
CCOC(=O)c1c(C)oc2nc(C)nc(NCc3ccc(OC)cc3OC)c12	x	2.1%	-6.3%	-11.8%	u	x
COc1ccc(CN2CCN(Cc3c[nH]c4ccccc34)CC2)cc1OC	-14.4%	x	x	x	x	x
COc1ccc(N2C(=O)CC(Sc3n[nH]c(-c4ccccc4)n3)C2=O)cc1 (stereo not drawn)	26.7µM*	10.3%	-20.7%	-14.1%	u	35.5µM*
COC(=O)c1sc(-c2ccccc2)cc1NC(=O)C1CC1	-6.6%	-15.7%	17.0%	-20.8%	-17.9%	44.7µM*
CC(=O)NC(C)(c1ccccc1)c1nc(-c2cccc(C(F)(F)F)c2)cs1 (stereo not drawn)	-5.8%	x	x	x	x	x
COCCCNC1=C(Cl)C(=O)c2ccccc2C1=O	-16.2%	5.9%	19.2%	-12.4%	u	0.9%
S=c1[nH]nc(-c2ccco2)n1/N=C/C(Cl)=C/c1ccccc1	u	u	u	u	14.1µM*	u
Cc1ccc2cc(C=C(C#N)C#N)c(N3CCCCC3)nc2c1	u	u	u	-16.9%	25.1µM*	-12.8%
COc1ccccc1OCCCOc1ccc(/C=C2\SC(=O)NC2=O)cc1OC	u	x	-6.5%	x	x	5.5%
COC(=O)C1=C(C)N(Cc2ccccc2)C(=NCc2cccc(C(F)(F)F)c2)N[C@H]1c1cccc(F)c1	-15.1%	x	-2.9%	x	x	56.2µM*
CC(=O)Nc1ccc(S(=O)(=O)N(Cc2ccccc2)Cc2ccccc2)cc1	x	u	-12.9%	u	0.0%	x
SMILES	PLK1 PBD block	Tau fibril FP	VDR inhibitor	Tau fluor counter	Tau ThT inhib	Sfp PPTase inh
COc1ccc(S(=O)(=O)CCC(=O)NC2CCCCC2)cc1	29.9µM*	2.6%	-8.6%	-4.7%	-4.6%	11.5%
NC(=S)Nc1cccc(-c2n[nH]c(=S)o2)c1	-23.8%	-1.5%	2.5%	-7.4%	-14.6%	-9.4%
O=C1CN(CC(=O)Nc2ccc(SC(F)F)cc2)CCN1	u	-5.4%	0.5%	-11.2%	-3.7%	4.5%
CN(Cc1ccccc1)S(=O)(=O)c1ccc2[nH]c3c(c2c1)CCCCC3	x	u	8.5%	3.55µM*[quencher]	-0.5%	x
O=C(C[n+]1ccc(C(=O)N/N=C/c2ccc(OCc3ccccc3)cc2)cc1)c1ccccc1	-8.0%	0.4%	-7.6%	u	6.31µM*	u
Cc1cc(C(=O)CN2C(=O)c3cccc(N)c3C2=O)c(C)n1Cc1cccs1	3.36µM*	u	-26.2%	u	-5.0%	-3.5%
CSc1nc(N)nc2c1ncn2CC(=O)NCCCc1ccccc1	-3.5%	x	u	x	x	x
O=C(Nc1ccccc1)/C(=C\c1ccc2c(c1)OCO2)NC(=O)c1ccco1	23.8µM*	-7.1%	-28.8%	-10.9%	u	12.9%
Cc1ccc(OCc2cc(C(=O)N(C)Cc3cnc4ccccn34)no2)cc1C	21.2µM*	x	u	x	x	3.4%
COc1cc(C(=O)NCc2ccc3c(c2)CCN3C(=O)c2ccncc2)cc(OC)c1OC	x	-3.8%	-7.6%	-5.2%	-0.9%	x
Cc1cc(Cl)c2oc(C(=O)N3CCOCC3)c(C)c2c1	4.4%	x	x	x	x	x
CC1(C)Cc2c(C#N)c(N3CCN(C(=O)c4ccco4)CC3)nc(-c3ccco3)c2CS1	-23.9%	7.1%	u	-2.2%	-1.0%	20µM*
O=C(CNCCC1=CCCCC1)Nc1ccc(N2CCCCCC2)cc1	-5.1%	1.3%	-3.2%	-23.6%	u	15.8µM*
COc1ccc(NC(=O)CN2CCN(c3ccc(F)cc3)CC2)cc1	29.9µM*	x	-51.7%	x	x	-3.4%
Cc1ccc(NC(=S)Nc2cccc(-c3n[nH]c(=S)o3)c2)cc1	u	-3.1%	-9.6%	-29.7%	u	50.1µM*
Cc1nn(-c2cccc(Cl)c2)c2nc(-c3ccco3)cc(C(=O)O)c12	6.2%	3.8%	-12.4%	-18.2%	u	28.2µM*
CCC(C(=O)O)N1C(=O)/C(=C/c2cccn2C)SC1=S (stereo not drawn)	39.0%	7.4%	1.5%	-0.6%	12.6µM*	19.1%
CCc1ccc(Nc2n[n+](-c3ccccc3)c(/C=C/c3ccccc3)s2)cc1	x	x	x	x	x	50.1µM*
Cc1ccc(-c2nc3ccc(Cl)cn3c2Cc2cccc(Cl)c2)cc1	-26.7%	x	x	x	x	x

Screening data (PubChem BioAssay)
